Data: the supplement of paper PMC10849652
For some of these results: About 7,900 targets were measured; listed, in parts, are those with a hit and a random draw of the rest. For some of these results: About 0.6% of all pairs of compound and target were hits. For some of these results: About 8,800 targets were measured; listed, in parts, are those with a hit and a random draw of the rest. For some of these results: About 0.5% of all pairs of compound and target were hits.

How the values were obtained:
[1] = compound: C1=CC=C(C=C1)[C@H](COC2=CC3=C(C=C2)NC(=O)N3)NC(=O)C4=CC=CN(C4=O)CC5=CC(=C(C=C5)F)F; assay: log2 fold change, soluble protein after heating vs DMSO (PISA); higher = thermal stabilisation; K562 cells, 10 uM, 30 min; active = over 0.2 and 3.5 SD of the protein, either way, in both replicates (recomputed)
Procedure, shortened: (§1)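 Quantification of soluble protein used TMTpro 16plex LC-MS/MS, with channel sums equalised. Samples were the supernatant after 21,000xg for 90 min of pooled aliquots from K562 cells (2×10^6 cells/mL) treated with 10 μM compound for 30 min, heated for 3 min over 48°C-58°C, and extracted in PBS with 0.5% NP-40 at 4°C. Values, from duplicates, describe thermal stability against control samples on a log2 fold-change scale.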

[2] = compound: CC1=C(SC2=C1C(=N[C@H](C3=NN=C(N32)C)CC(=O)N)C4=CC=C(C=C4)Cl)C; assay: as above
Procedure, shortened: as §1

[3] = compound: CC1=C2C(=CC=C1)N=C(N(C2=O)C3=CC=CC=C3C)CN4C=NC5=C(N=CN=C54)N; assay: as above
Procedure, shortened: as §1

[4] = compound: Cc1sc2c(c1C)C(c1ccc(Cl)cc1)=N[C@@H](CC(=O)OC(C)(C)C)c1nnc(C)n1-2; assay: as above
Procedure, shortened: as §1

[5] = compound: c1ccc([C@@H]2C[C@H]2NC2CCNCC2)cc1; assay: as above
Procedure, shortened: as §1

[6] = compound: C1=CC=C(C=C1)[C@H](COC2=CC3=C(C=C2)NC(=O)N3)NC(=O)C4=CC=CN(C4=O)CC5=CC(=C(C=C5)F)F; assay: log2 fold change, soluble protein after heating vs DMSO (PISA); higher = thermal stabilisation; K562 lysate, 10 uM; active = over 0.2 and 3.5 SD of the protein, either way, in both replicates (recomputed)
Procedure, shortened: (§2)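 Log-two fold change in thermal stability relative to solvent controls is reported from duplicates. For each sample, crude K562 extract from dounce-homogenised pellets in PBS pH 7.4 with 1 mM MgCl2, at 1 mg/mL protein, was treated with 10 μM compound for 30 min. Aliquots heated for 3 min across 48°C-58°C were pooled, brought to 0.5% NP-40 at 4°C and cleared at 21,000xg for 90 min. The supernatant was quantified by TMTpro 16plex LC-MS/MS with channel sums equalised.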

[7] = compound: CC1=C(SC2=C1C(=N[C@H](C3=NN=C(N32)C)CC(=O)N)C4=CC=C(C=C4)Cl)C; assay: as above
Procedure, shortened: as §2

[8] = compound: CC1=C2C(=CC=C1)N=C(N(C2=O)C3=CC=CC=C3C)CN4C=NC5=C(N=CN=C54)N; assay: as above
Procedure, shortened: as §2

[9] = compound: c1ccc([C@@H]2C[C@H]2NC2CCNCC2)cc1; assay: as above
Procedure, shortened: as §2

[10] = compound: Cc1sc2c(c1C)C(c1ccc(Cl)cc1)=N[C@@H](CC(=O)OC(C)(C)C)c1nnc(C)n1-2; assay: as above
Procedure, shortened: as §2

Measured: log2 fold change

YWHAZ (UniProt P63104)
inactive: [1] -0.012 | [2] 0.035 | [3] -0.031 | [4] -0.033 | [5] -0.025

ANKRD44 isoform 2 (UniProt Q8N8A2)
Chain of UniProt Q8N8A2 (Q8N8A2 whole entry, looked up): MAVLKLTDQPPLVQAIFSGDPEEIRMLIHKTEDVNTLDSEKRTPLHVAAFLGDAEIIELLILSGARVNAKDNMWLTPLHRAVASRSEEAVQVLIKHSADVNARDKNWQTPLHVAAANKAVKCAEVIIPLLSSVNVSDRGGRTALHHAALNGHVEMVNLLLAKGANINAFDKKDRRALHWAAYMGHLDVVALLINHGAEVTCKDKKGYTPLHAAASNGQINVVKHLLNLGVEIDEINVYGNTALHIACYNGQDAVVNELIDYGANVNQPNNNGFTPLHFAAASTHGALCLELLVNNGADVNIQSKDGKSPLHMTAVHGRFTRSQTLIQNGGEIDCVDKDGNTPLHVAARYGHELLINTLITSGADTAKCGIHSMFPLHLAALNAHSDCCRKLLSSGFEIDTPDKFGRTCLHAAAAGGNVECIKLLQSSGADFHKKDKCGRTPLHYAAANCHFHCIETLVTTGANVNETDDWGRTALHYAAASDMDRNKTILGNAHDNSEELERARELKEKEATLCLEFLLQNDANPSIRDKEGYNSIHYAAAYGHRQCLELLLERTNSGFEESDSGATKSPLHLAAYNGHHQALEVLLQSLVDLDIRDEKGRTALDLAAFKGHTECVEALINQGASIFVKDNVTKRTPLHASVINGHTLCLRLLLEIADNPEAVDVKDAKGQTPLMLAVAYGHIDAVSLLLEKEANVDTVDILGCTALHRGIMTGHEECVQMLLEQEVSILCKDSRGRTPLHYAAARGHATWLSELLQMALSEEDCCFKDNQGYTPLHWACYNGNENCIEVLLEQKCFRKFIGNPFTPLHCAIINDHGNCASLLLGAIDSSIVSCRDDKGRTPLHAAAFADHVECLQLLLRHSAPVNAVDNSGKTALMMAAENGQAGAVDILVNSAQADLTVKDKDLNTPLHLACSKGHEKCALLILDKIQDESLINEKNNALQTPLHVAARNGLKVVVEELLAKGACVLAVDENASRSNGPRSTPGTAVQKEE
active: [9] -1
inactive: [6] -0.032 | [7] -0.045 | [8] 0.019

ACAT1, A0A5F9ZHJ0
inactive: [9] -0.06

ZYG11B (UniProt Q9C0D3)
inactive: [1] 0.057 | [2] 0.086 | [3] 0.011 | [4] -0.02 | [5] 0.044

AGGF1 (UniProt Q8N302)
inactive: [6] 0.042 | [7] 0.049 | [8] 0.024 | [9] -0.149

ANXA5 (UniProt P08758)
inactive: [6] 0.031 | [7] 0.016 | [8] 0.013 | [10] 0.033 | [9] 0.075

AP3D1 isoform 2 (UniProt O14617)
inactive: [8] -0.009 | [9] 0.061

ACYP2 (UniProt P14621)
Chain of UniProt P14621 (P14621 whole entry, looked up): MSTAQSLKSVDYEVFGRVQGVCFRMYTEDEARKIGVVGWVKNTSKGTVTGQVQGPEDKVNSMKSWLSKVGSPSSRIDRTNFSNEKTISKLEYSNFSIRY
inactive: [6] -0.061 | [7] -0.032 | [8] 0.011 | [9] 0.118

AIF1L (UniProt Q9BQI0)
Chain of UniProt Q9BQI0 (Q9BQI0 whole entry, looked up): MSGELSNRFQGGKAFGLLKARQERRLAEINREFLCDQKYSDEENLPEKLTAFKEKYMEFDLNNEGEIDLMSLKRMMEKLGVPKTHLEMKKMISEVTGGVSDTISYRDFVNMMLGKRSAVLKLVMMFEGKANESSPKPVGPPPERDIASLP
inactive: [6] 0.072 | [7] -0.031 | [10] 0.049 | [9] -0.022

ZNF609 (UniProt O15014)
Chain of UniProt O15014 (O15014 whole entry, looked up): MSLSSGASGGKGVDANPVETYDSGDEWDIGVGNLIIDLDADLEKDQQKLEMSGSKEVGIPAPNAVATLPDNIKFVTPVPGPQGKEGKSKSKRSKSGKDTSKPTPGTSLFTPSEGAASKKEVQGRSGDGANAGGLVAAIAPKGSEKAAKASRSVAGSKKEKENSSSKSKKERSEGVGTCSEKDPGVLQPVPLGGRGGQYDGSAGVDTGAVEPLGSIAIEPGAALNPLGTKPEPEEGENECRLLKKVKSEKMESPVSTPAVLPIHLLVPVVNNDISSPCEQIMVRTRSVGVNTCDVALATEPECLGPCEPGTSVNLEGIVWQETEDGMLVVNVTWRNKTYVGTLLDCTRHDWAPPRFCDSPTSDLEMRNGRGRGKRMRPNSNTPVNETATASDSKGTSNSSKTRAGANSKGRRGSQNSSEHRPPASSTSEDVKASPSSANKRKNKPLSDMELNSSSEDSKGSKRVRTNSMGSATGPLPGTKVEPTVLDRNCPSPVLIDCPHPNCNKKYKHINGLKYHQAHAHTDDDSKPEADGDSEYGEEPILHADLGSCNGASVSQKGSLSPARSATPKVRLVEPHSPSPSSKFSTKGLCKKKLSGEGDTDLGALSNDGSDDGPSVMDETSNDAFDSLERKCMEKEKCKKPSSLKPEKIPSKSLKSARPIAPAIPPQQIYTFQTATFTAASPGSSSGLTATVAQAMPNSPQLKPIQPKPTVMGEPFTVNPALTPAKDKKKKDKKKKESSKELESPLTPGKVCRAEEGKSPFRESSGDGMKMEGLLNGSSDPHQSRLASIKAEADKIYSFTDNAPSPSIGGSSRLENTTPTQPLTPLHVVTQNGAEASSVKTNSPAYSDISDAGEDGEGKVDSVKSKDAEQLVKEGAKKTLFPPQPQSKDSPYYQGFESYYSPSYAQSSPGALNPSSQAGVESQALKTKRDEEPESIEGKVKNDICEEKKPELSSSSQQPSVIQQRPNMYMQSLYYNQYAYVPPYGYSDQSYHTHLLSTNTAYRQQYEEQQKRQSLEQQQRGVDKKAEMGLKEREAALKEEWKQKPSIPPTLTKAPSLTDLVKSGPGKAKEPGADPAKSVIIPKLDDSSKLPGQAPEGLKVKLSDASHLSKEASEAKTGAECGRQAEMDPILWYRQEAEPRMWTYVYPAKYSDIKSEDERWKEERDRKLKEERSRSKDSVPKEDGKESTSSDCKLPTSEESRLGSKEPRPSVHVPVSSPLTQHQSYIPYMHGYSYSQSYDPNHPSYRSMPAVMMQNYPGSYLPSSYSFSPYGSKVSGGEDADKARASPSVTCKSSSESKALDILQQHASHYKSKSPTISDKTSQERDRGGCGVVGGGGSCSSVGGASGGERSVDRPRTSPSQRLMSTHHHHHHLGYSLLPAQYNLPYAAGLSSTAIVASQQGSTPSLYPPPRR
inactive: [1] 0.035 | [2] -0.008 | [3] 0.148 | [4] 0.14 | [5] 0.073

ABRACL (UniProt Q9P1F3)
Chain of UniProt Q9P1F3 (Q9P1F3 whole entry, looked up): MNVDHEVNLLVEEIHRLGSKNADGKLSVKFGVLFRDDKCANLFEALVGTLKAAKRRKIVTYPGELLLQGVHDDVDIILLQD
inactive: [6] 0.052 | [7] -0.221 | [10] 0.054 | [9] 0.075

ALDH3A1 (UniProt P30838)
inactive: [10] -0.209 | [9] -0.339

YES1 (UniProt P07947)
inactive: [1] 0.025 | [2] -0.056 | [3] 0.126 | [4] -0.005 | [5] -0.038

ANXA2 (UniProt H0YL33)
inactive: [6] 0.079 | [7] -0.079 | [10] -0.135 | [9] 0.466

AGPAT2 (UniProt O15120)
inactive: [8] -0.11 | [9] 0.034

ALG13 isoform 2 (UniProt Q9NP73)
inactive: [9] -0.109

ACADS (UniProt P16219)
inactive: [6] -0.015 | [7] 0.069 | [8] 0.054 | [10] 0.013 | [9] 0.003

ALKBH1 (UniProt Q13686)
Chain of UniProt Q13686 (Q13686 whole entry, looked up): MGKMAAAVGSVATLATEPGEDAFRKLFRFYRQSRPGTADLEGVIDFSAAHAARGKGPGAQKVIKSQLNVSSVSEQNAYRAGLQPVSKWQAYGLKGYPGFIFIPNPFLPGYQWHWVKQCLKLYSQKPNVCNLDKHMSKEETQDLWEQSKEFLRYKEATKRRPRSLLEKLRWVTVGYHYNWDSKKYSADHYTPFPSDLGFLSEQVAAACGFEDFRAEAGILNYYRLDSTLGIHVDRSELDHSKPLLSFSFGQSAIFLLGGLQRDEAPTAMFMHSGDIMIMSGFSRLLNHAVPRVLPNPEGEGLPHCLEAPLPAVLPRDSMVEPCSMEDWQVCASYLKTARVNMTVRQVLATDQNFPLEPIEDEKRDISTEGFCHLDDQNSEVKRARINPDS
inactive: [8] -0.036 | [10] -0.001 | [9] 0.051

AMDHD2 (UniProt Q9Y303)
inactive: [8] 0.039 | [9] 0.095

YLPM1 (UniProt P49750)
inactive: [1] -0.092 | [2] 0.11 | [3] 0.104 | [4] 0.005 | [5] -0.052

ANKRD30B (UniProt Q9BXX2)
inactive: [6] -0.098 | [7] 0.112 | [8] 0.042 | [10] -0.125 | [9] -0.407

ARL8A (UniProt Q96BM9)
inactive: [6] 0.038 | [7] -0.02 | [8] -0.157 | [10] 0.093 | [9] 0.1

ALKBH7 (UniProt Q9BT30)
inactive: [10] -0.012 | [9] -0.014

ARHGEF2 (UniProt V9GYF0)
inactive: [8] 0.098 | [10] 0.105

ACLY isoform 2 (UniProt P53396)
inactive: [6] 0.099 | [7] -0.01 | [8] 0.023 | [9] -0.325

ANKRD30A (UniProt Q9BXX3)
inactive: [6] -0.04 | [7] -0.051 | [10] -0.03 | [9] 0.064

ZFPL1 (UniProt O95159)
inactive: [1] 0.09 | [2] 0.084 | [3] 0.063 | [4] -0.042 | [5] -0.032

ANP32E isoform 3 (UniProt Q9BTT0)
inactive: [6] 0.003 | [7] 0.09 | [8] 0.015 | [9] -0.39

ZC3H8 (UniProt Q8N5P1)
inactive: [1] 0.095 | [2] -0.089 | [3] -0.084 | [4] 0.091 | [5] 0

ZW10 (UniProt O43264)
inactive: [1] -0.044 | [2] 0.044 | [3] 0.018 | [4] -0.004 | [5] 0

ZMYM1 (UniProt Q5SVZ6)
inactive: [1] 0.077 | [2] 0.082 | [3] -0.144 | [4] -0.012 | [5] -0.011

AGPAT1 (UniProt Q99943)
inactive: [6] -0.04 | [7] 0.024 | [8] 0.089 | [10] -0.038 | [9] -0.134

ZER1 (UniProt Q7Z7L7)
inactive: [1] 0 | [2] -0.007 | [3] 0.018 | [4] -0.064 | [5] -0.03

ZCCHC17 (UniProt Q9NP64)
inactive: [3] -0.124

YY1 (UniProt P25490)
Chain of UniProt P25490 (P25490 whole entry, looked up): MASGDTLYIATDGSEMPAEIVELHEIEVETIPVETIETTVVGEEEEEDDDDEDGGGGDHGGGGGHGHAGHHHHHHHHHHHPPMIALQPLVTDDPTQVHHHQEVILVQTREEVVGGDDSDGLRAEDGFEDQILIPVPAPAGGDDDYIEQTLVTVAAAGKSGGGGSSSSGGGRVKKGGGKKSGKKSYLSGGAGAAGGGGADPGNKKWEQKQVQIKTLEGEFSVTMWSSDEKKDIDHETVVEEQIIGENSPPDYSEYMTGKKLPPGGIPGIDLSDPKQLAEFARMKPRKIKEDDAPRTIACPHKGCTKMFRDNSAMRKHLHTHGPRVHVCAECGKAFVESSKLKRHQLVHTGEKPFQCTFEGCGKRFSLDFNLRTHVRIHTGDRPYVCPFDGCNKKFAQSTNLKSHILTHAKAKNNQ
inactive: [1] 0.013 | [2] -0.006 | [3] -0.033 | [4] -0.015 | [5] 0.084

ZFAND6 (UniProt Q6FIF0)
Chain of UniProt Q6FIF0 (Q6FIF0 whole entry, looked up): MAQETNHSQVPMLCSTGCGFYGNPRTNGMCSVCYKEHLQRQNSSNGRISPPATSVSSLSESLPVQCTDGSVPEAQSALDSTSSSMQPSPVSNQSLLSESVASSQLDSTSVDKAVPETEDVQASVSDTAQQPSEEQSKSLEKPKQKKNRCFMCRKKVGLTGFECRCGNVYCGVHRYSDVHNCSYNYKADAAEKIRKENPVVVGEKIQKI
inactive: [1] 0 | [2] -0.015 | [3] 0.042 | [4] -0.143 | [5] 0.004

ZDHHC5 (UniProt Q9C0B5)
inactive: [1] 0.015 | [2] 0.007 | [3] 0.04 | [4] -0.013 | [5] 0.077

ZFAND5 (UniProt O76080)
inactive: [1] -0.025 | [2] -0.21 | [3] -0.129 | [4] -0.024 | [5] 0.143

ZNF239 (UniProt Q16600)
Chain of UniProt Q16600 (Q16600 whole entry, looked up): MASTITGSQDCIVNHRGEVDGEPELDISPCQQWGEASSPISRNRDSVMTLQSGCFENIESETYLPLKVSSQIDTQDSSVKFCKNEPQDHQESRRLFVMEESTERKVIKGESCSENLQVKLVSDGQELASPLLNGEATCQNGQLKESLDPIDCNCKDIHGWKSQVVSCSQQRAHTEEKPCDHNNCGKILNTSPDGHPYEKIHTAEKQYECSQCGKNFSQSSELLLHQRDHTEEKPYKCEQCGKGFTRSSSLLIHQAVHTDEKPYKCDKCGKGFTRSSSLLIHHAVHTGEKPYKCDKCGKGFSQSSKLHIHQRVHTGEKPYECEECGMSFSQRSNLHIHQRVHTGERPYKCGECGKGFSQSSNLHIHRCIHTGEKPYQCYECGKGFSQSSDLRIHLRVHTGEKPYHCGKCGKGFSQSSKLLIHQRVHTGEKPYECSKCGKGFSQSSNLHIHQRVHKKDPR
inactive: [1] -0.17 | [2] -0.151 | [3] -0.06 | [4] -0.082 | [5] 0.06

ZCCHC9 (UniProt Q8N567)
inactive: [1] 0.173 | [2] -0.074 | [3] -0.202 | [4] 0.222 | [5] 0.023

YWHAZ (UniProt E7ESK7)
inactive: [1] 0.066 | [2] 0.009 | [4] 0.083 | [5] 0.052

ZDHHC20 (UniProt Q5W0Z9)
inactive: [1] -0.023 | [2] -0.001 | [3] -0.047 | [4] -0.061 | [5] 0.067

ZDHHC17 (UniProt Q8IUH5)
inactive: [1] 0.014 | [2] 0.062 | [3] -0.082 | [4] -0.039 | [5] -0.011

YOD1 (UniProt Q5VVQ6)
inactive: [1] -0.071 | [2] 0.035 | [3] 0.063 | [4] -0.005 | [5] 0.046

ZEB2 (UniProt O60315)
inactive: [1] -0.125 | [3] 0.137 | [4] 0.368

YPEL5 (UniProt P62699)
inactive: [1] -0.066 | [2] 0.044 | [3] 0.016 | [5] -0.081

ZNF622 (UniProt Q969S3)
inactive: [1] -0.028 | [2] 0.033 | [3] 0.073 | [4] -0.016 | [5] -0.049

ZWILCH (UniProt Q9H900)
inactive: [1] -0.077 | [2] 0.036 | [3] 0.063 | [4] 0.037 | [5] 0.002

ZNF512 (UniProt Q96ME7)
inactive: [2] -0.117 | [5] -0.363

ZMAT2 (UniProt Q96NC0)
inactive: [1] 0.029 | [2] -0.025 | [3] -0.009 | [4] -0.042 | [5] -0.016

ZNF143 (UniProt P52747)
inactive: [1] 0.015 | [2] -0.013 | [3] -0.022 | [4] 0.064 | [5] 0.107

YIPF5 isoform 3 (UniProt Q969M3)
Chain of UniProt Q969M3 (Q969M3 whole entry, looked up): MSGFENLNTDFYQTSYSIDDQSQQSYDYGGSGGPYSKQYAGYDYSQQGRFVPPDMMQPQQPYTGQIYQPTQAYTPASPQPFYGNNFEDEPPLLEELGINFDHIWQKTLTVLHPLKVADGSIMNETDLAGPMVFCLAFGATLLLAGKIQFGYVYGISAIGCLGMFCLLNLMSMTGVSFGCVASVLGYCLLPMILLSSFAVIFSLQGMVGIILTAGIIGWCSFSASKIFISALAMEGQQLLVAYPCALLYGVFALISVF
inactive: [1] 0 | [2] 0.025 | [3] 0.018 | [4] 0.002 | [5] 0.08

ZC3H18 (UniProt Q86VM9)
inactive: [1] 0.032 | [2] -0.031 | [3] 0.035 | [4] 0.021 | [5] 0.047

ZMYM3 (UniProt Q14202)
inactive: [1] -0.03 | [2] 0.055 | [3] -0.02 | [4] 0.043 | [5] 0.103

YWHAQ (UniProt P27348)
inactive: [1] -0.031 | [2] 0.009 | [3] -0.152 | [4] -0.089 | [5] -0.083

ZDHHC8 isoform 3 (UniProt Q9ULC8)
inactive: [1] 0.105 | [4] 0

ZBTB17 isoform 2 (UniProt Q13105)
inactive: [1] -0.08 | [4] -0.019

YBX1 (UniProt P67809)
inactive: [1] 0.105 | [2] -0.228 | [3] -0.143 | [4] 0.115 | [5] 0.052

ZNF580 (UniProt Q9UK33)
inactive: [3] -0.16 | [4] 0.029

ZNF579 (UniProt Q8NAF0)
inactive: [1] 0.05 | [2] -0.074 | [3] -0.025 | [4] 0.151 | [5] -0.147

YAE1 (UniProt Q9NRH1)
inactive: [1] -0.021 | [2] -0.111 | [3] 0.016 | [4] -0.014 | [5] 0.095

ZADH2 (UniProt Q8N4Q0)
Chain of UniProt Q8N4Q0 (Q8N4Q0 whole entry, looked up): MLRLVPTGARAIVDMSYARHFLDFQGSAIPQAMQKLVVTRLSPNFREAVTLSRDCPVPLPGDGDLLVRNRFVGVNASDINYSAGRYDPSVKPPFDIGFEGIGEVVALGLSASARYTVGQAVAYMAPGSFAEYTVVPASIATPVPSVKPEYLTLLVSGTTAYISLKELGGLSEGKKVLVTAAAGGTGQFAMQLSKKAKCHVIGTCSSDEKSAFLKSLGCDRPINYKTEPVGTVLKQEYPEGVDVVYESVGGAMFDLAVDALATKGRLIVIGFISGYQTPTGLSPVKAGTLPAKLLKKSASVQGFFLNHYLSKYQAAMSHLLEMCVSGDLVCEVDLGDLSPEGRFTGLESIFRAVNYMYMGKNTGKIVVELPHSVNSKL
inactive: [1] 0.012 | [2] -0.039 | [3] -0.076 | [4] -0.026 | [5] 0.008
